Our source for the growth values is PubChem BioAssay (NCI).

The panel holds about 83,000 compounds, 20% with a hit somewhere; the sample as a whole holds those more often.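 Percent growth is the endpoint: 0 to 100 indicates growth inhibition (40 means 60% inhibition), 0 means no net growth, and negative values indicate cell death.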 A number with no mark means an inactive call. Activity calls are given as the source filed them. The calls were made as follows: active = growth percent below 10; inactive = the rest.

Holding throughout (test): NCI-60 one-dose screen, 48 h (100 = growth as untreated, 0 = no growth, -100 = all killed)
Common to all, as to details: 10 µM unless noted

The subject of assay [1] is NCI-H23 lung.
Assay [2] concerns NCI-H226 lung.
For assay [3], the system named is NCI-H322M lung.
For assay [4], the system named is HOP-62 NSCLC.
For assay [5], the system named is NCI-H460 lung.
Assay [6] relates to HOP-92 NSCLC.
The subject of assay [7] is NCI-H522 lung.
For assay [8], the system named is A549/ATCC NSCLC.
Assay [9] relates to 786-0 renal.
The test system of assay [10] is COLO 205 colon.
For assay [11], the system named is DU-145 prostate.
In assay [12] the test system is K-562 leukemia.
Assay [13] has as its system MALME-3M melanoma.
Assay [14] deals with MDA-MB-231 breast.
In assay [15] the test system is SF-268 CNS.
The test system of assay [16] is SF-295 CNS.
The test system of assay [17] is SF-539 CNS.
The subject of assay [18] is M14 melanoma.
Assay [19] deals with RXF 393 renal.

Regarding `O=C(N/N=C/c1ccc(Cl)cc1)c1cc(-c2cc3ccccc3o2)nn1-c1ccccc1`, the growth in assay [1] was 92%; in [2], 91.3%; in assay [3], 96.7%; in [4], 97.3%; in assay [5], 106%; in assay [6], -16.5% (active). In addition, the growth is 77.9% in assay [7]; 97.9% in assay [8]; 95.1% in assay [9]; 96.1% in [10]; 87% in [11]; 91.1% in [12]. Also, the growth in [13] was 105%; in [14], 92.5%; in assay [15], 108%; in assay [16] it was 107%; in assay [17], 84.9%; in assay [18], 99.3%.

On to `Clc1ccc2c(NCCCNCc3ccc4c(c3)OCO4)ccnc2c1`, for which the growth is 72.7% in assay [1]; 80.1% in assay [2]; 71.8% in assay [3]; 42.7% in assay [4]; 60.5% in assay [5]; 47.4% in assay [6]. Besides, the growth was 20.1% in assay [7]; 51.2% in assay [8]; 66.8% in assay [9]; -56.6% (active) in assay [10]; 58.1% in [11]; -10.9% (active) in assay [12]. Besides, the growth in assay [13] is -69.6% (active); in [14], 12.9%; in assay [19], 19%; in assay [15], 62%; in assay [16], 59.8%; in assay [17], -86.7% (active). Also, the growth in [18] was -72.5% (active).

As to `O=C(Cc1ccccc1)Nc1nnc(NC2CCN(c3nnc(NC(=O)Cc4ccccc4)s3)CC2)s1`, the growth in assay [1] was 96.1%; in [2] it was 98.7%; in assay [3], 35.3%; in assay [4], 75.9%; in assay [5], 93.3%; in assay [6] it was 94.5%. Moreover, the growth in assay [7] was 72.5%; in assay [8], 34.4%; in assay [9], 89%; in assay [10] it was 90.1%; in assay [11], 91.7%; in assay [12] it was 87.9%. In addition, the growth in assay [13] is 82.8%; in [14], 77.5%; in assay [15] it was 91.1%; in assay [16] it was 56.8%; in assay [17] it was 93.5%; in assay [18], 85.2%.

For the compound `Cc1cc2c(-c3nc4ccccn4c3NC34CC5CC(CC(C5)C3)C4)c(O)c(O)cc2c(O)c1-c1c(C)cc2c(-c3nc4ccccn4c3NC34CC5CC(CC(C5)C3)C4)c(O)c(O)cc2c1O`, the growth was -1.87% (active) in assay [1]; 12.7% in [2]; 30.2% in [3]; 1.34% (active) in [4]; 5.53% (active) in assay [5]; -9.41% (active) in [6]. In addition, the growth is -5.03% (active) in assay [7]; 2.96% (active) in assay [8]; -12% (active) in assay [9]; 6.77% (active) in [10]; 19.2% in assay [11]; 7.38% (active) in assay [12]. For the same compound, the growth in assay [13] was 7.47% (active); in assay [14], 21.9%; in assay [19], 12.2%; in assay [15] it was 17%; in [16], 1.49% (active); in assay [17], -1.69% (active). The growth in [18] was -0.979% (active).

On to `COc1ccc(C2CC(=O)c3c(O)c(OC)c(OC)c(OC)c3O2)c(O)c1` (stereo not drawn), for which the growth in assay [1] was 27.5%; in [2] it was 66.8%; in [3], 51.4%; in [4] it was 64.9%; in assay [5] it was 9.27% (active); in assay [6], 77.9%. Further, the growth in assay [7] is 12%; in assay [8], 28.1%; in [9] it was 47.2%; in assay [10], 57.3%; in [11] it was 22.2%; in [12], 13.9%. Also, the growth is 64.7% in assay [13]; 24.9% in assay [14]; 44.4% in [15]; 7.86% (active) in [16]; -7.78% (active) in [17]; 12.6% in assay [18].

Turning to `COc1cc(NCCN(CC(C)C)CC(C)C)c2ncc(C)cc2c1`, the growth in assay [1] was 42%; in assay [2], 90.5%; in assay [3], 82.9%; in [4] it was 51.5%; in [5], 60.4%; in [6], 132%. In addition, the growth in [7] was 73.2%; in assay [8], 31.7%; in [9] it was 91.3%; in [10], 49.6%; in assay [11], 71.4%; in assay [12], 34.2%. In addition, the growth in assay [13] was 66.7%; in assay [14], 50.3%; in assay [15] it was 71.1%; in [16], 64.6%; in [17], 97.7%; in assay [18], 61%.

With `N#CC(C#N)=NO`, the growth is 92.7% in assay [1]; 94.6% in assay [2]; 92.1% in assay [3]; 85.8% in assay [4]; 108% in assay [5]; 94% in [6]. For the same compound, the growth in assay [7] was 75%; in assay [8], 73.4%; in assay [9], 99.5%; in [10], 113%; in assay [11], 111%; in assay [12], 108%. In addition, the growth in assay [13] was 99%; in assay [14], 108%; in assay [19], 105%; in [15], 100%; in [16], 101%; in assay [17], 99.8%. The growth in [18] was 110%.

On to `COC(=O)C1CCc2sc3ncnc(Nc4cn[nH]c4C(=O)Nc4ccc(CN5CCN(C)CC5)cc4)c3c21` (stereo not drawn), for which the growth in [1] was -9.63% (active); in assay [2] it was 14.9%; in assay [3], 8.74% (active); in assay [4], 0.169% (active); in [5] it was -59% (active); in [6], -29.2% (active). Also, the growth in [7] is -1.37% (active); in assay [8], 4.85% (active); in [9], -4.45% (active); in assay [10], -70.8% (active); in assay [11], -44.6% (active); in assay [12], -24% (active). Further, the growth is -72.3% (active) in assay [13]; -0.275% (active) in assay [14]; -78.9% (active) in assay [19]; -1.56% (active) in assay [15]; 26.4% in [16]; -77.3% (active) in assay [17]. Moreover, the growth in assay [18] was -0.905% (active).
